Drawing on PubChem BioAssay (EPA / NIEHS), this text covers outcome and AC50 for 38 molecules.

“And” between values parts separate entries of the source, which are not always exact repeats. Identical values can stand only once. Where a structure was tested more than once in an assay, its records may differ in their call. The source made the active and inactive calls. Rule for the calls: active = hit-call score of the fitted dose curve at least 0.9, where 1 is the maximum; inactive = score below 0.9.

Read-out in the test: CD40, CD40 (gene 958)
Kind of test: BSK_LPS_CD40: BioMAP Diversity Plus: LPS Assay for CD40 Biomarker Activity (AID 2283076). The settings on record: primary human HUVEC with PBMC; actives raise or lower the signal. As to the method: BSK_LPS is a cell-based, multiplexed-readout assay that uses umbilical vein endothelium and peripheral blood mononuclear cells, a human vascular primary cell co-culture, with measurements taken at 24 hours after chemical dosing in a 96-well plate.BSK_LPS_CD40 is an assay component measured in the BSK_LPS assay. It measures CD40 antibody related to regulation of gene expression using ELISA technology.Data from the assay component BSK_LPS_CD40 was analyzed into 1 assay endpoint. This assay endpoint, BSK_LPS_CD40, was analyzed with bidirectional fitting relative to DMSO as the negative control and baseline of activity. Using a type of binding reporter, gain or loss-of-signal activity can be used to understand changes in the signaling as they relate to the gene CD40. Furthermore, this assay endpoint can be referred to as a primary readout, because this assay has produced multiple assay endpoints where this one serves a signaling function. To generalize the intended target to other relatable targets, this assay endpoint is annotated to the cytokine intended target family, where the subfamily is inflammatory factor.
The levels of cell surface (or secreted, indicated by the prefix "s") biomarker endpoints were measured by ELISA. Overt cytotoxicity to cells in confluent adherent cultures (all systems other than the BT system) was assessed by measuring total protein levels using sulforhodamine B (SRB) staining in parallel cultures at the time of biomarker measurements, indicated as SRB endpoints. For proliferation assays for adherent cell types, individual cell types are cultured at sub-confluence and relative cell numbers quantified by SRB staining at time points optimized for each system (48 h: 3C and CASM3C systems; 72 h: BT and HDF3CGF systems; 96 h: SAg system). SRB was performed by staining cells with 0.1% SRB after fixation with 10% TCA and reading wells at 560 nm.Viability and proliferation of PBMC (T cells) was quantified by Alamar Blue reduction for the SAg and BT systems. For PBMC viability (referred to as PBMC Cytotoxicity within the assay endpoint names), cells were plated (75,000/well in a 96-well plate) and then chemical samples added for 1 h before addition of activators, SEB and TSST-1 (20 ng/mL final concentration each). Cells were incubated for 90 h. Then, Alamar Blue (20 uL/well) (Invitrogen, Cat DAL1100) was added for 6 h, and the plates were read with a fluorescence microplate reader at 546/580 nm (excitation/emission). For PBMC proliferation, cells were plated and activated as above but incubated for only 16 h prior to addition of Alamar Blue. Plates were read after 6 h.
Consider `FC(F)(F)C(F)(F)C(F)(F)CC1CO1` (stereo not given), for which the result was inactive.
On the same count and under the same terms, with `FC(F)(F)C(F)(F)C(F)(F)C(F)(F)C(F)(F)C(F)(F)CC[Si](Cl)(Cl)Cl` the entry was “inactive”; with `CCOC(=O)CC(=O)C(F)(F)C(F)(F)F`, “inactive”.
With `OCCCCC(F)(F)C(F)(F)C(F)(F)C(F)(F)F`, the result was inactive.
With `O=C1C=CC(=O)N1c1ccc(Cc2ccc(N3C(=O)C=CC3=O)cc2)cc1`, the concentration at half-maximal activity (AC50) – broadly, the concentration giving half of the maximal activity seen – is 10.4 µM (active).
As to `OC(O)C(F)(F)C(F)(F)F`, the result was inactive.
Consider `NS(=O)(=O)C(F)(F)C(F)(F)C(F)(F)C(F)(F)C(F)(F)C(F)(F)F`, for which the result was inactive and the half-maximal activity concentration (AC50) was 20.1 µM (active).
Regarding `C=C(C)C(=O)OCC(F)(F)C(F)(F)C(F)(F)C(F)F`, the outcome was inactive.
On the same count and under the same terms, with `Cc1ccc(O)c(-n2nc3ccccc3n2)c1` the entry was “inactive”.
With `NC(=O)C(F)(F)C(F)(F)C(F)(F)C(F)(F)C(F)(F)C(F)(F)C(F)(F)F`, the outcome was inactive.
Turning to `CN(C(=O)C(F)(F)C(F)(F)C(F)(F)F)[Si](C)(C)C`, the result was inactive.
With `O=C(O)C(F)(F)C(F)(F)C(F)(F)C(F)(F)C(F)(F)C(F)(F)C(F)F`, the result was inactive.
On the same count and under the same terms, with `O=C(Cl)C(F)(F)C(F)(F)C(F)(F)C(F)(F)C(F)(F)C(F)(F)C(F)(F)F` the entry was “inactive”; with `O=S(=O)(O)CCC(F)(F)C(F)(F)C(F)(F)C(F)(F)F`, “inactive”.
With `C=CC(=O)OCC(F)(F)C(F)(F)C(F)(F)C(F)(F)C(F)(F)C(F)(F)C(F)(F)C(F)F`, the result was inactive and the concentration at half-maximal activity (AC50) was 24 µM (active).
Consider `O=C(O)C(F)(F)C(F)(F)C(F)(F)C(=O)O`, for which the outcome was inactive.
With `O=S(=O)(Cl)C(F)(F)C(F)(F)C(F)(F)C(F)(F)C(F)(F)C(F)(F)C(F)(F)C(F)(F)F`, the result was inactive.
As to `COC(F)(C(F)F)C(F)(F)F` (stereo not given), the outcome was inactive.
Turning to `C=CC(=O)OCC(F)(F)C(F)(F)C(F)(F)COC(=O)C=C`, the AC50 was 8.33 µM (active) and 8.66 µM (active).
Consider `OCC(O)CC(F)(F)C(F)(F)C(F)(F)C(F)(F)F` (stereo not given), for which the outcome was inactive.
Take `C[C@]12CC[C@H]3C(=CCc4cc(O)ccc43)[C@@H]1CCC2=O`: the outcome was inactive.
Same read-out and setting: with `CCN(CC)c1ccc(C=O)c(O)c1` the entry was “inactive”; with `CC(C)CCCC(C)CCO` (stereo not given), “inactive”.
Regarding `Cc1ccc(S(=O)(=O)C(I)I)cc1`, the AC50 was 2.38 µM (active).
In the case of `O=S(=O)(O)CCC(F)(F)C(F)(F)C(F)(F)C(F)(F)C(F)(F)C(F)(F)C(F)(F)C(F)(F)F`, the outcome was inactive.
As to `NC(=O)C(F)(F)C(F)(F)C(F)(F)C(F)(F)C(N)=O`, the outcome was inactive.
`CCN(CC)c1ccc(N=Nc2ccccc2)cc1`: the AC50 is 28.6 µM (active).
Consider `O=C(O)C(F)(F)OC(F)(F)C(F)(F)OC(F)(F)C(F)(F)OC(F)(F)F`, for which the outcome was inactive.
In the case of `NC(O)(C(F)(F)F)C(F)(F)F`, the result was inactive.
For the molecule `CO[Si](C)(CCC(F)(F)C(F)(F)C(F)(F)C(F)(F)C(F)(F)C(F)(F)F)OC`, the result was inactive.
With `Cc1cnccn1`, the result was inactive.
Regarding `O=C(O)C(F)(F)C(F)(F)C(F)(F)OC(F)(C(F)(F)F)C(F)(F)F`, the outcome was inactive.
Turning to `OCC(O)CC(F)(F)C(F)(F)C(F)(F)C(F)(F)C(F)(F)C(F)(F)C(F)(F)C(F)(F)F` (stereo not given), the result was inactive.
For the molecule `Nc1cc([N+](=O)[O-])cc(Cl)c1O`, the outcome was inactive.
Same read-out and setting: next, `C[Si](Cl)(Cl)CCC(F)(F)C(F)(F)C(F)(F)C(F)(F)C(F)(F)C(F)(F)F`: “inactive”; `NC(=O)C(F)(F)C(F)(F)C(F)(F)C(F)F`: “inactive”.
As for `O=C(c1ccccc1)c1ccc(O)cc1O`, the result was inactive.
Regarding `C=CC(=O)OCCC(F)(F)C(F)(F)C(F)(F)C(F)(F)F`, the AC50 was 30 µM (active) and 45.5 µM (active).
